Here are results for seven molecules from PubChem BioAssay (NCATS).

Assay [1] is described as follows: qHTS Assay for Lipid Storage Modulators (AID 1519; calls by dose curve; for activity change, negative = inhibition: % is set by controls: 0 for no effect and ±100 for the full control effect). Conditions: Drosophila S3 cells, BODIPY lipid droplet/cell ratio, laser cytometry, cells loaded with oleic acid; for activity change, negative = inhibition: at 57.5 µM (top of the series). The essentials: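 Cells seeded at 5,000 per well were treated with compounds over a concentration series and loaded with oleic acid (400 uM, as added). Lipid droplet fluorescence (488 nm excitation, 500-530 nm channel) was read by laser-scanning cytometry and normalized to 20 uM Triacsin C.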
In general terms: qHTS replaces the single test concentration by a dilution series.

Assay [2] addresses DNA repair nuclease/redox regulator APEX1 (Homo sapiens) (UniProt P27695). The assay is described as follows: qHTS Validation Assay for Inhibitors of the Human Apurinic/apyrimidinic Endonuclease 1 (APE1) (AID 1705;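 note: TAMRA fluorescence gain over two minutes as APE1 cuts a quenched THF abasic duplex; % is set by controls: 0 for no effect and ±100 for the full control effect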). Conditions: purified APE1 endonuclease activity, fluorescence, titration; series mostly up to 57.1 µM. The essentials: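 Substrate: 50 nM final fluorophore/quencher THF-abasic duplex. Enzyme preincubated with compounds 15 min, RT. Progress derived from fluorescence difference, third minus first kinetic read.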

For assay [3], the target named is Endonuclease 4 (Escherichia coli (strain K12)) (UniProt P0A6C1). The assay is described as follows: Counterscreen for APE1 Inhibitors: qHTS Validation Assay for Inhibitors of Endonuclease IV (AID 1708). Note: % is set by controls: 0 for no effect and ±100 for the full control effect. To be noted: E. coli endonuclease IV, DNA cleavage fluorescence; series mostly up to 57.1 µM. The essentials:
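Conditions: 2 nM enzyme, 50 nM TAMRA/BHQ-2 substrate, pH 7.5 Tris buffer with 2 mM MgCl2, RT. Compound preincubation 15 min; readout three fluorescence reads 60 s apart, third-minus-first.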

Assay [4] can be described thus: qHTS for differential inhibitors of proliferation of Plasmodium falciparum line 3D7 (AID 1876). Note: potency is the fitted concentration of half-maximal effect. To be noted: P. falciparum 3D7 proliferation inhibition; series mostly up to 28.7 µM.
A short description of assay [5]: qHTS for differential inhibitors of proliferation of Plasmodium falciparum line D10 (AID 1877).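 Note: parasites grown with compound for 72 h before DNA staining; plate controls were vehicle wells for no effect and reference inhibitor wells for full effect.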 To be noted: series mostly up to 28.7 µM.
The nature of assay [6]: qHTS for differential inhibitors of proliferation of Plasmodium falciparum line Dd2 (AID 1882).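 Note: plate controls were DMSO vehicle for no effect and 0.29 µM artemisinin for full effect; nearly all actives have a fitted effect of over 65% in size.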 To be noted: Potency: Plasmodium falciparum Dd2 proliferation inhibition; series mostly up to 28.7 µM. Put shortly:
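SYBR Green DNA fluorescence (ex 485, em 535 nm) after overnight lysis quantifies parasite growth; compound exposure lasted 72 h at 37 C on infected red cells at 2.5% hematocrit, 0.3% parasitemia (final). Artemisinin 0.29 uM and vehicle wells define normalization.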

A short description of assay [7]: qHTS for differential inhibitors of proliferation of Plasmodium falciparum line HB3 (AID 1886).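 Note: parasites grown with compound for 72 h before SYBR Green readout; plate controls were vehicle for no effect and reference inhibitor for full effect.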 To be noted: Potency: Plasmodium falciparum HB3 proliferation inhibition; series mostly up to 28.7 µM.
For assay [8], the target named is ATP-dependent DNA helicase Q1 (Homo sapiens) (UniProt P46063). The assay is described as follows: qHTS Validation Assay for Inhibitors of RecQ-Like Dna Helicase 1 (RECQ1) (AID 2353).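 Note: plate controls were DMSO vehicle for no effect and enzyme-free control for full effect.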 To be noted: recombinant RECQ1 helicase DNA unwinding assay; series mostly up to 25.6 µM. Put shortly:
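RECQ1T1 50 nM; forked duplex (20 bp + 30-nt ss tails) 200 nM, ATP 2 mM final; pH 8.0, 2 mM MgCl2, 2.5 ug/ml poly(dI-dC); 15 min compound preincubation; discontinuous kinetic read over 2 h at RT.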

Assay [9] addresses alpha-glucosidase (Oryza sativa, rice) (UniProt Q653V4). Kind of assay: Counterscreen for Glucocerebrosidase Inhibitors: qHTS Assay for Rice alpha-Glucosidase at pH 5.0 (AID 997).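 Note: 0% = full activity with enzyme and -100% = basal without enzyme.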 Conditions: rice alpha-glucosidase enzyme activity; series mostly up to 76.9 µM. The essentials: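 Endpoint fluorogenic assay at pH 5.0: compounds (0.7 nM to 77 uM) titrated against 4 nM rice enzyme and 400 uM 4-MU-alpha-glucoside for 20 min at room temperature; NaOH/glycine stop, read ex 365/em 440 nm, Hill-fitted AC50.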
A general note: The purpose of a counterscreen is to sort out artefacts and off-target activity.

Assay [10] in a line: qHTS for differential inhibitors of proliferation of Plasmodium falciparum line GB4 (AID 1816).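 Note: parasite growth measured after 72 h incubation; 0% = vehicle DMSO and -100% = reference inhibitor.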 To be noted: Potency: Plasmodium falciparum GB4 proliferation inhibition; series mostly up to 28.7 µM.
The nature of assay [11]: qHTS for differential inhibitors of proliferation of Plasmodium falciparum line W2 (AID 1883).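 Note: parasites grown with compound for 72 h before lysis and staining; 0% = vehicle wells and -100% = control inhibitor wells.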 Conditions: Potency: Plasmodium falciparum W2 proliferation inhibition; series mostly up to 28.7 µM.
Assay [12] in a line: qHTS Assay for Modulators of Human Peripheral Myelin Protein 22 (PMP22) Expression/Activity (AID 1967; active = well fitted curve in the direction sought with a large enough effect in the signal ratio; the % refers to the signal ratio;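 note: 0% = untreated cells and 100% end not stated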). To be noted: Cell-based PMP22 reporter, dual-color luciferase ratio, 0% = compound-free control cells, mouse Pmp22 promoter in mouse Schwann cells; series mostly up to 115 µM. The essentials: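 Engineered MSC80 cells, Pmp22-promoter green and EF-alpha red luciferase reporters; 24h compound treatment at 37 °C. Concentration-response fits on green, red and ratio signals, each overlap-corrected, with %Activity normalized to untreated wells.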

Assay [13] is described as follows: Counterscreen for APE1 Inhibitors: Fluorescent Dye Displacement Validation Assay (AID 1707).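 Note: plate controls were ThO with dsDNA and no compound for no effect and ThO without dsDNA for full effect.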 To be noted: fluorescent dye displacement from DNA; series mostly up to 57.1 µM. The essentials: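 Reaction mixture of 250 nM Thiazole Orange and 50 nM double-stranded abasic-site DNA was dispensed, compounds were pin-transferred, and fluorescence was read at endpoint (480 nm ex, 540 nm em). Reduced fluorescence indicated dye displacement by DNA binding.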

Assay [14] is described as follows: qHTS for differential inhibitors of proliferation of Plasmodium falciparum line 7G8 (AID 1815).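 Note: parasite growth measured after three days of incubation; plate controls were vehicle wells for no effect and reference inhibitor wells for full effect.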 To be noted: Plasmodium falciparum 7G8 proliferation inhibition; series mostly up to 28.7 µM.
Assay [15] addresses Ferritin light chain (Equus caballus) (UniProt P02791). The assay is described as follows: qHTS Validation Assay for Identification of Novel General Anesthetics (AID 2323). Note: % is set by controls: 0 for no effect and ±100 for the full control effect. Conditions: horse apoferritin, anesthetic-site fluorescent probe displacement; series mostly up to 76.9 µM. Put shortly:
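Normalized fluorescence response, scaled between free 1-AMA and 1-AMA/apoferritin complex, fitted to a four-parameter Hill equation for concentration-effect values. Binding mix: 10 uM horse-spleen apoferritin, 50% saturated 1-AMA in PBS; read 380/535 nm after 10 min.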

Assay [16] can be described thus: Validation of Assay for Modulators of Lamin A Splicing (AID 1459; active = well fitted curve in the direction sought with a large enough effect in the signal ratio; the % refers to the signal ratio;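 note: cells exposed to compound for two days before reading; 0% is about no effect; ratio rise marks activators and ratio drop marks inhibitors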). To be noted: Lamin A splicing dual RFP/GFP fluorescence reporter; series mostly up to 9.22 µM. Put shortly: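 Dual-reporter HeLa S3 line (lamin A-EGFP minigene, DsRed2) treated with compounds 48 hrs, 0.5% DMSO final. Endpoint: EGFP/DsRed2 total intensity ratio from laser-scanning microplate cytometry.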

Assay [17] concerns the target RecQ-like DNA helicase BLM (Homo sapiens) (UniProt P54132). The assay is described as follows: qHTS Validation Assay for Inhibitors of Bloom's syndrome helicase (BLM) (AID 2364).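 Note: plate controls were DMSO vehicle for no effect and enzyme-free control for full effect.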 Conditions: BLM helicase DNA unwinding, fluorescence, in vitro; series mostly up to 57.1 µM. The essentials:
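50 nM BLM preincubated 15 min at room temperature with compound in pH 8.0 Tris buffer containing 2.5 ug/ml poly(dI-dC); started with 200 nM TAMRA/BHQ-2 forked duplex and 2 mM ATP (final). Unwinding read as TAMRA fluorescence increase, two reads 2 h apart.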

[18] abbreviates: measured here: cell count channel max response.
The mark [19] stands for this setting: measured here: lipid channel max response.

Records with an inconclusive call do not appear. Activity calls are given as the source filed them. Unless noted, calls come from the whole dose curve; as a rule, active = well fitted curve in the direction sought with a large enough effect; inconclusive = small, poorly fitted or top-dose-only effect, or another doubt; inactive = no such curve, though single readings can be large; an effect the other way counts as inactive or inconclusive.

Chain of DNA repair nuclease/redox regulator APEX1 (Homo sapiens) (P27695 whole entry, looked up): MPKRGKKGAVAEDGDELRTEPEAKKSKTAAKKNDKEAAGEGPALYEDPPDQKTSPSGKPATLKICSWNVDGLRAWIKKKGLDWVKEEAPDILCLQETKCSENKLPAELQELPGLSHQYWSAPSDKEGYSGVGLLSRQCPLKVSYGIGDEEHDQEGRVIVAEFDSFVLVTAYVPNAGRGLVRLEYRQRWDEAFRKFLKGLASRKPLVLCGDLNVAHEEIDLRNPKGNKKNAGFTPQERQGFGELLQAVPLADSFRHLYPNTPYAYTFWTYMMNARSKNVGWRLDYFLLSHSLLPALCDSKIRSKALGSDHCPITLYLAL
Chain of Ferritin light chain (Equus caballus) (P02791 2-175 limits assumed): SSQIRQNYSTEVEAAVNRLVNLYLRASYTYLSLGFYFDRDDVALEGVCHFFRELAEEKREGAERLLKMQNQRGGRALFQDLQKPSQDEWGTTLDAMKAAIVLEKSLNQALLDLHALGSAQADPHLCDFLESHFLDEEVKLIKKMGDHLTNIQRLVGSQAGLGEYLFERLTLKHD
Chain of ATP-dependent DNA helicase Q1 (Homo sapiens) (P46063 whole entry, looked up): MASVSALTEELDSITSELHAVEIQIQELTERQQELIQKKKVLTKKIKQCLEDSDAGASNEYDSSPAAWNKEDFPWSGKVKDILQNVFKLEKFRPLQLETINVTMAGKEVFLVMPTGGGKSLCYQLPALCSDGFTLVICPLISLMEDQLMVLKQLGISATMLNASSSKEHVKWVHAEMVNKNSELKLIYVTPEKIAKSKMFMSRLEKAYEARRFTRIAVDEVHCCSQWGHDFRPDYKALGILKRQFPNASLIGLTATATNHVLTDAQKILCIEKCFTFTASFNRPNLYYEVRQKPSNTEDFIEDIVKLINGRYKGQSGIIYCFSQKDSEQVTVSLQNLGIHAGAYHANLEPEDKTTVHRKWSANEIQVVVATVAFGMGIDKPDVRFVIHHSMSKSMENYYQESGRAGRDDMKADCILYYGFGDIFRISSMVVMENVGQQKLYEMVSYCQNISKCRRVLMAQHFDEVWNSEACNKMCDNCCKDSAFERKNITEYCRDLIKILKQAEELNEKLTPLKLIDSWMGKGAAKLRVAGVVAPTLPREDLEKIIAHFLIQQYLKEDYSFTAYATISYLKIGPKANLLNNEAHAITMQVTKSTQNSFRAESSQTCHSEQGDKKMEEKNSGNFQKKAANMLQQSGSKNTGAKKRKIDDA
Chain of RecQ-like DNA helicase BLM (Homo sapiens) (P54132 whole entry, looked up): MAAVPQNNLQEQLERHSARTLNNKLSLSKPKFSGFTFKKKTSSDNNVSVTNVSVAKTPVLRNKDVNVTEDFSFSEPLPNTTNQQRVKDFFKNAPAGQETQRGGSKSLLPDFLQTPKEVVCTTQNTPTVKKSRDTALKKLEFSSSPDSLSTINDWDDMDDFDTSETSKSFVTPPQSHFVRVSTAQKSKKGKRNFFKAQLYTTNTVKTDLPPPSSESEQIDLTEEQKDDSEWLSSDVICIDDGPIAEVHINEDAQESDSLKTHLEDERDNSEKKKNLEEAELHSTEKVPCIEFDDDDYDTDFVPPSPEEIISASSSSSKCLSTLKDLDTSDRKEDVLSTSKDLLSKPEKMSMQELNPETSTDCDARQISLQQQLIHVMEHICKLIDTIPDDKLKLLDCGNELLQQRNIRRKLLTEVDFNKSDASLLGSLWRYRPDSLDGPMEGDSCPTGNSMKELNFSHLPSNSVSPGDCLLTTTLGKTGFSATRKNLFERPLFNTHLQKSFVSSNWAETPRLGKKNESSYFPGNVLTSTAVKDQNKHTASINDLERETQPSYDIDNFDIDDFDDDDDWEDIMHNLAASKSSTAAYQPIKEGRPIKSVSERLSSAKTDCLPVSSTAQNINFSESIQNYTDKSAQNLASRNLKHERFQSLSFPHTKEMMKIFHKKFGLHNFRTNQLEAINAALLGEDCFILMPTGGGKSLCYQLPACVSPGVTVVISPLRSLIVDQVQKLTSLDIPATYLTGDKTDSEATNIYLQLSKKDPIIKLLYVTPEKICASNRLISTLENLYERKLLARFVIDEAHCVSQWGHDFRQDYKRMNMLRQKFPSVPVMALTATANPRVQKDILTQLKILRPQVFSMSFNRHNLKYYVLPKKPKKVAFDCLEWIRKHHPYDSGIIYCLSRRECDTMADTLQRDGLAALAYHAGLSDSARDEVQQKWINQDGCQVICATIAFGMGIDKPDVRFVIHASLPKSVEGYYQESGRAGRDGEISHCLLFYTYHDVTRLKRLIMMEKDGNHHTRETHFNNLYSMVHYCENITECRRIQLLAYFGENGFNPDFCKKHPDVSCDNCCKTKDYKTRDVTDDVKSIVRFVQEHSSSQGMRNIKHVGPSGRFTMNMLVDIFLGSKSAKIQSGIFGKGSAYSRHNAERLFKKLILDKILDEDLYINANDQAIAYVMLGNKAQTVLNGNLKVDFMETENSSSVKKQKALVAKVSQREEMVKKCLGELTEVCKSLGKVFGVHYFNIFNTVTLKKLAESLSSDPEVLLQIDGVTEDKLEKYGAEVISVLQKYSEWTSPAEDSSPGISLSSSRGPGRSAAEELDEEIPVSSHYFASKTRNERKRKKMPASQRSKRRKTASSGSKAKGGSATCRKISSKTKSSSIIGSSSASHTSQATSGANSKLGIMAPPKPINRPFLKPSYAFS

In the case of `CC#CCOC(=O)c1c(C)nc2sc3c(c2c1N)CCC(O)C3` (stereo not given), in assay [1], the activity change, negative = inhibition is -1.83% (inactive). Further, the max response in [1] (setting [18]) was determined as 5.64%; in assay [1] (setting [19]), 4.05%. For the same molecule, the Potency result in assay [2], in assay [3], in assay [5], in [6], in [7] and in [8] was “inactive” in each case. Moreover, in assay [4], the Potency was 11.2 µM (active).
On to `CC(=O)N[C@@H](Cc1c[nH]c2ccccc12)C(=O)OCc1cc(C(F)(F)F)cc(C(F)(F)F)c1`, for which the molecule was classed as inactive in assay [9] and in assay [12]. The activity change, negative = inhibition in assay [1] was -1.99% (inactive). The max response in assay [1] (setting [18]) is -16.3%; in assay [1] (setting [19]), -17.3%. In addition, the Potency result in assay [10], in [4], in assay [5], in assay [6], in assay [11] and in assay [7] was “inactive” in each case. The Potency entry in [8] is “inactive”.
Turning to `NC(N)=N[C@@H](CCC(=O)O)C(=O)O`, the Potency result in [2], in assay [13], in [3], in [14], in assay [10] and in assay [4] was “inactive” in each case. The Potency entry in [5], in assay [6], in assay [11], in assay [7], in assay [15] and in [8] was “inactive” each time.
For the molecule `COc1ccc2c(c1)c(CC(=O)O)c(C)n2C(=O)c1ccccc1`, the call in assay [9] and in assay [12] was inactive. Further, the Potency entry in [2], in assay [13], in assay [3], in assay [14], in [10] and in [4] was “inactive” throughout. In addition, the Potency entry in [5], in assay [6], in assay [11], in assay [7] and in [8] was “inactive” each time.
In the case of `N=C(N)SCCc1cnc[nH]1`, the molecule was classed as inactive in assay [9] and in assay [12]. Besides, the activity change, negative = inhibition in assay [1] was 2.03% (inactive). In addition, the max response in assay [1] (setting [18]) is 1.98%; in assay [1] (setting [19]) it was 5.06%. Besides, the Potency entry in assay [13], in assay [3], in [14], in [10], in [4] and in assay [5] was “inactive” in each case. The Potency result in assay [6], in assay [7], in [15] and in assay [8] was “inactive” each time.
In the case of `CN(C)C(=O)/N=N/C(=O)N(C)C`, the result in [16] was inactive. Besides, the Potency entry in assay [14], in assay [10], in [4], in assay [5], in [6] and in assay [11] was “inactive” throughout. Further, the Potency result in assay [7], in [15], in assay [8] and in assay [17] was “inactive” throughout.
Take `O=C(O)Cc1c[nH]c2ccc(O)cc12`: in assay [9], the call was inactive. Besides, in assay [1], the activity change, negative = inhibition was 1.1% (inactive). Besides, the max response in [1] (setting [18]) was -19.7%; in assay [1] (setting [19]) it was -16.3%. The Potency result in assay [2], in assay [13], in assay [14], in assay [10], in assay [5] and in assay [6] was “inactive” in each case. Besides, the Potency result in assay [8] and in [17] was “inactive” each time.
